# Records with an inconclusive call do not appear. A call without a number means that no potency is given here. Calls of active or inactive are those of the source. Calls come from the whole dose curve; as a rule, active = well fitted curve in the direction sought with a large enough effect; inconclusive = small, poorly fitted or top-dose-only effect, or another doubt; inactive = no such curve, though single readings can be large; an effect the other way counts as inactive or inconclusive.
# Assays:
# [1] = target: Glutathione peroxidase 1 (Homo sapiens) (UniProt P07203); test: Primary qHTS Assay for Inhibitors of Recombinant Selenoprotein Glutathione Peroxidase 1 (GPX1) (AID 1845191); note: nearly all actives have a fitted effect of over 65% in size
# Sequence of Glutathione peroxidase 1 (Homo sapiens) (P07203 whole entry, looked up): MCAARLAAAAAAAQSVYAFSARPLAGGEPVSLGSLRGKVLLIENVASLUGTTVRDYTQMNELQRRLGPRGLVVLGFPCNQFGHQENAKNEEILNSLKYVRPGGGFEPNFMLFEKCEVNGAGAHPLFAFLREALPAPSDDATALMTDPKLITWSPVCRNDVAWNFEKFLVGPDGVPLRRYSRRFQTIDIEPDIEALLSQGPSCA
# How it was run: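 Recombinant GPX1 (10 nM final) was preincubated with compound for 30 min at room temperature, then reacted with 1 mM GSH, 0.5 mM CHP, 0.5 mM NADPH and 100 nM glutathione reductase; NADPH fluorescence (340/450 nm) was read at 0 and 15 min.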
# [2] = target: Phospholipid hydroperoxide glutathione peroxidase GPX4 (Homo sapiens) (UniProt P36969); test: Primary qHTS Assay for Inhibitors of Recombinant Selenoprotein Glutathione Peroxidase 4 (GPX4) (AID 1845192); note: nearly all actives have a fitted effect of over 65% in size
# Sequence of Phospholipid hydroperoxide glutathione peroxidase GPX4 (Homo sapiens) (P36969 whole entry, looked up): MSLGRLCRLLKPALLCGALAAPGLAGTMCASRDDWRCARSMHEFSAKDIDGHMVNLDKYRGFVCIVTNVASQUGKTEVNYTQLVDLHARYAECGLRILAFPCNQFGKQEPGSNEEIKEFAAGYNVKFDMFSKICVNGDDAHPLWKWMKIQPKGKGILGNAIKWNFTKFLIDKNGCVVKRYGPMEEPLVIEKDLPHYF
# How it was run: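 GR-coupled readout: 100 nM GR, 1 mM GSH, 0.5 mM NADPH; NADPH fluorescence (ex 340/em 450 nm) read at t=0 and after 15 min RT. GPX4 200 nM, preincubated 30 min with compound; substrate 0.5 mM CHP.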
# [3] = Quantitative High-Throughput drug screen in 47 multiple myeloma cell lines against the NCATS MIPE library collection: FR4_PLB cell viability assay (AID 1918924; note: nearly all actives have a fitted effect of over 35% in size; note: potency is the fitted concentration of half-maximal effect)
# How it was run: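 Viability readout: CellTiter-Glo luminescence following 5 min room-temperature incubation with reagent. Prior exposure: 48 h, 37C, humidified 5% CO2, 500 cells per well.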
# [4] = Quantitative High-Throughput drug screen in 47 multiple myeloma cell lines against the NCATS MIPE library collection: Delta47_JCRB cell viability assay (AID 1918925; note: nearly all actives have a fitted effect of over 45% in size; note: potency is the fitted concentration of half-maximal effect)
# How it was run: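 Approved and investigational drugs from MIPE 4.0 were added by pin tool to 500 cells per well. After 48 hours at 37C, ATP-based CellTiter-Glo luminescence indicated remaining viability.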
# [5] = target: Luciferin 4-monooxygenase (Photinus pyralis) (UniProt P08659); test: Primary firefly luciferase (FLuc) qHTS assay for identification of artifact compounds. (AID 1845220); settings: outcome: dose series up to 54.1 µM; note: series mostly up to about 54 µM; nearly all actives have a fitted effect of over 60% in size
# How it was run: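 qHTS, 15 min compound preincubation with substrate (10 uM luciferin, 10 uM ATP) at RT, then 10 nM FLuc; 5 min; luminescence; % inhibition vs no-enzyme/DMSO controls, 4-parameter Hill fit.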
# [6] = system: Nanoluciferase (engineered Oplophorus gracilirostris luciferase); test: Primary Nanoluciferase (NLuc) qHTS assay for identification of artifact compounds. (AID 1845222); note: series mostly up to about 54 µM
# How it was run: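 Luminescence read-out of secreted NLuc in S16 cell conditioned medium (1:55); compounds tested with 15 min RT preincubation, then Nano-Glo substrate 1:100, 5 min. % inhibition vs no-enzyme and DMSO controls, 4-parameter Hill fit.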
# [7] = Primary fluorescence-based thiol-reactive (MSTI) qHTS assay for identification of artifact compounds. (AID 1845221);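 note: series mostly up to about 54 µM; thiol-reactive compounds lower the probe fluorescence signal; nearly all actives have a fitted effect of over 65% in size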
# How it was run: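 A multi-concentration qHTS design tested compounds against 4 uM MSTI, pH 7.4 phosphate-buffered saline. Plates were protected from light for 1 h at room temperature before imaging fluorescence.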
# [8] = Primary redox qHTS assay for identification of artifact compounds. (AID 1845223)
# How it was run: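 Amplex Red (25 uM) and HRP (250 mU/mL) in HBSS, with compounds for 15 min, then 250 uM DTT for 30 min, room temperature, dark. Fluorescence 525/598 nm read; normalized to DMSO and 10 uM DA3003; Hill fit.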
smiles,measurement,setting,value
Cn1cc(C2=C(c3cn(C4CCN(Cc5ccccn5)CC4)c4ccccc34)C(=O)NC2=O)c2ccccc21,Potency,[1],inactive
same,Potency,[2],inactive
same,Potency,[3],16600 nM (active)
same,Potency,[4],5900 nM (active)
Cc1sc2c(c1C)C(c1ccc(Cl)cc1)=N[C@@H](CC(=O)OC(C)(C)C)c1nnc(C)n1-2,Potency,[1],inactive
same,Potency,[2],inactive
same,Potency,[3],332 nM (active)
same,Potency,[4],743 nM (active)
COC[C@H]1OC(=O)c2coc3c2[C@@]1(C)C1=C(C3=O)C2CCC(=O)[C@@]2(C)C[C@H]1OC(C)=O (stereo not given in full),Potency,[1],inactive
same,Potency,[2],inactive
same,outcome,[5],inactive
same,outcome,[6],inactive
same,Potency,[3],11800 nM (active)
same,Potency,[4],46.9 nM (active)
CN1CCN(C(=O)O[C@H]2c3nccnc3C(=O)N2c2ccc(Cl)cn2)CC1,Potency,[1],inactive
same,Potency,[2],inactive
same,Potency,[3],inactive
C=C(C)[C@H]1Cc2c(ccc3c2O[C@@H]2COc4cc(OC)c(OC)cc4[C@@H]2C3=O)O1,Potency,[1],inactive
same,Potency,[2],inactive
same,Potency,[3],935 nM (active)
same,Potency,[4],118 nM (active)
O=P1(NCCCl)OCCCN1CCCl (stereo not given),Potency,[1],inactive
same,Potency,[2],inactive
same,Potency,[3],16600 nM (active)
N[C@@H](Cc1ccc(N(CCCl)CCCl)cc1)C(=O)O,Potency,[1],inactive
same,Potency,[2],inactive
same,Potency,[3],20900 nM (active)
same,Potency,[4],13200 nM (active)
C[C@@H]1[C@@H](CC(C[C@H]2O[C@@H]3O[C@]4(C)CC[C@@H]5[C@H](C)CC[C@@H]([C@H]2C)[C@@]35OO4)C[S+](=O)([O-])c2ccc(COC(=O)N(C)C)cc2)O[C@@H]2O[C@]3(C)CC[C@H]4[C@H](C)CC[C@@H]1[C@@]24OO3 (stereo not given in full),Potency,[3],209 nM (active)
same,Potency,[4],235 nM (active)
CN(C)CCN(C)CCc1ccc(Cl)c(Cl)c1,Potency,[1],inactive
same,Potency,[2],inactive
same,Potency,[3],inactive
C[C@H]1O[C@@H](O[C@H]2[C@@H](O)C[C@H](O[C@H]3[C@@H](O)C[C@H](O[C@H]4CC[C@@]5(C)[C@H](CC[C@@H]6[C@@H]5CC[C@]5(C)[C@@H](C7=CC(=O)OC7)CC[C@]65O)C4)O[C@@H]3C)O[C@@H]2C)C[C@H](O)[C@@H]1O,Potency,[1],inactive
same,Potency,[2],inactive
same,outcome,[5],inactive
same,outcome,[7],inactive
same,outcome,[6],inactive
same,outcome,[8],inactive
CN(C)[C@@H]1C(=O)C(C(N)=O)=C(O)[C@@]2(O)C(=O)C3=C(O)c4c(O)cccc4[C@@](C)(O)[C@H]3C[C@@H]12,Potency,[1],inactive
same,Potency,[2],inactive
same,Potency,[4],inactive
C[C@@H]1[C@@H](C(=O)C[C@H]2O[C@@H]3O[C@]4(C)CC[C@@H]5[C@H](C)CC[C@@H]([C@H]2C)[C@@]35OO4)O[C@@H]2O[C@]3(C)CC[C@H]4[C@H](C)CC[C@@H]1[C@@]24OO3,Potency,[4],235 nM (active)
O=C1CC[C@@]2(O)[C@H]3Cc4ccc(O)c5c4[C@@]2(CCN3CC2CC2)[C@H]1O5,Potency,[1],inactive
same,Potency,[2],inactive
same,Potency,[3],inactive
FC(F)(F)c1cccc(C2=CCN(CCc3ccc4ccccc4c3)CC2)c1,Potency,[1],inactive
same,Potency,[2],inactive
CN(C)CCc1ccc(O)cc1,Potency,[3],inactive
same,Potency,[4],inactive
CCCC(C)(COC(N)=O)COC(=O)NC(C)C (stereo not given),Potency,[4],inactive
Oc1cccc2cccnc12,Potency,[1],inactive
same,Potency,[2],inactive
COC[C@@H](NC(C)=O)C(=O)NCc1ccccc1,Potency,[1],inactive
same,Potency,[2],inactive
same,Potency,[3],inactive
same,Potency,[4],inactive
COc1ccc(C(=O)c2c(C)n(CCN3CCOCC3)c3ccccc23)cc1,Potency,[1],inactive
same,Potency,[2],inactive
same,Potency,[4],inactive

# Source: PubChem BioAssay (NCATS)
